Results: article PMC5540273 (PLoS ONE, 2017)

Tested on: AAK1
Details: concentration: 1 μM, replicates: in singlicate; n = 1
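Further: KINOMEscan kinase panel screen.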

SMILES	%Inh [%]
CCC(CC)(CC)n1cnc2c(N)ncnc21 [SKF-97620]	0
COc1ccc(NC(=O)Nc2ccc(C)c(-c3ccc(C(=O)Nc4ccncc4)cc3)c2)cc1 [GSK1398475]	2
COc1ccc(NC(=O)c2ccc(-c3cc(-c4nnc(C)o4)ccc3C)cc2)cc1 [GW595885]	0
CC(C)(C)OC(=O)NC1CCCN(c2cc(-c3ccc4c(N)n[nH]c4c3)nc(N)n2)C1 (stereo not shown) [GSK2286096]	60
O=C(Nc1ccccc1F)NC1CCN(c2ccnc(Nc3ccc(F)cc3)n2)C1 (stereo not shown) [GSK1379722]	0
CS(=O)(=O)CCNCc1nc(-c2ccc3ncnc(Nc4ccc(OCc5cccc(F)c5)c(Cl)c4)c3c2)cs1.Cl [GW583340]	19
CCc1nc(-c2cccc(N(C)S(=O)(=O)c3ccccc3)c2)c(-c2ccnc(Nc3ccc(N4CCN(C(C)=O)CC4)nc3)n2)s1 [GSK1645895]	26
COc1ccc(-c2nc3n(c2-c2ccncc2)CCC3)cc1 [SKF-104493]	0
Fc1ccc(Nc2nccc(-c3c(-c4ccc(Cl)cc4)nn4ncccc34)n2)cc1F [GW829058]	0
Cc1ccc(O)cc1Nc1cc(C(F)(F)F)nc2ccc(-c3ccncc3)cc12 [GW630823]	0
COc1ccc(Nc2nccc(N3CCC(NC(=O)c4cccc(NC(C)=O)c4)C3)n2)cc1 (stereo not shown) [GSK1379732]	17
Cn1ccc2ncnc(Nc3ccc(Oc4cccc(Cl)c4)c(Cl)c3)c21	27
CSc1ccc(NC2=C(c3ccccc3Cl)C(=O)NC2=O)cc1 [SB-342411]	24
